Here are results for five compounds from PubChem BioAssay (NCATS).

Assay [1] addresses Lysosomal acid glucosylceramidase (Homo sapiens) (UniProt P04062). As to the kind of experiment: Glucocerebrosidase-p2 (AID 348; in the data active means potency below about 10 µM; further: potency means the concentration at half of the fitted maximal effect). The note with it: purified GBA, blue fluorogenic substrate, 40 min. In short, it runs like this:
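Compounds titrated from 0.6 nM upwards against 0.2 nM enzyme in pH 5.9 citric acid/KH2PO4, taurocholate, tween-20; blue fluorogenic substrate 80 uM, 40 min room temperature, stopped and read Ex 365/Em 440 for AC50.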

The nature of assay [2]: AP1 Signaling Pathway (AID 357; active means well fitted curve in either direction with a large enough effect, not every such curve was filed as active; further: on the % scale 0 is the no-effect control and ±100 the full control effect). The note with it: ME-180 AP-1-bla reporter, EGF-induced, beta-lactamase ratio, 5 h; at 7.69 µM (top of the series) unless noted. In outline: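 Cells are seeded overnight, exposed to compound titrations and an EC50 level of EGF for 5 hours at 37 °C, then loaded with CCF4 dye for 2.5 hours. Beta-lactamase activity under the AP-1 element is read as a blue/green ratio.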

For assay [3], the target named is Cytochrome P450 1A2 (Homo sapiens) (UniProt P05177). As to the kind of experiment: p450-cyp1a2 (AID 410; calls by dose curve; further: potency means the concentration at half of the fitted maximal effect). The note with it: recombinant CYP1A2, luciferin-ME demethylation, luminescence; series mostly up to 57 µM. In outline: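 Human CYP1A2 (20nM) demethylated Luciferin-ME at its Km (100uM) in 100mM KPO4. After 10 min compound preincubation, NADPH regeneration ran the reaction 60 min at room temperature. Luciferin was read by luminescence, normalized to 57 uM furafylline.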

Assay [4] is described as follows: NFAT Signaling Pathway (AID 444; active means well fitted curve in either direction with a large enough effect, not every such curve was filed as active;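 further: carbachol stimulus at about its EC50 of 1 µM final; on the % scale 0 is the no-effect control and ±100 the full control effect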). The note with it: Jurkat NFAT-bla M1, carbachol, beta-lactamase ratio, 5 h; at 7.69 µM (top of the series) unless noted. In outline:
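Read-out: CCF4 FRET ratio (460 nm/530 nm) after 1 h RT dye loading, used for %activity and AC50 from titration series. Cells: Jurkat NFAT-β-lactamase/M1 line, treated with compound plus 1 uM carbachol for 5 h, 37 °C.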

Assay [5] is described as follows: Stat Signaling Pathway (AID 446; active means well fitted curve in either direction with a large enough effect, not every such curve was filed as active;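 further: ME-180 cervical cancer cells given 40 pM IL-6 alongside compound; SIE-controlled beta-lactamase reporter measured as 460/530 nm FRET emission ratio; on the % scale 0 is the no-effect control and ±100 the full control effect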). The note with it: ME-180 SIE beta-lactamase reporter, IL-6 stimulated, 5 h; at 7.69 µM (top of the series) unless noted. In outline:
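IL-6/STAT signaling read in ME-180 cells via an SIE beta-lactamase reporter. Stimulus was 40 pM IL-6 (its AC50) for 5 hrs, so both activation and inhibition register.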

Assay [6] concerns the target Glucocorticoid receptor (Homo sapiens) (UniProt P04150). Put plainly: GR-GFP Redistribution (AID 450;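 active means compounds whose dose series gives a full or clear partial fitted curve of increased nuclear translocation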; further: potency means the concentration at half of the fitted maximal effect). The note with it: U2OS GR-GFP nuclear translocation, laser cytometry, 2 h.
Assay [7] shares this target. Put plainly: GR-EFC Redistribution (AID 451; calls by dose curve; further: potency means the concentration at half of the fitted maximal effect). The note with it: CHO-K1 GR-EFC translocation, beta-gal luminescence, 2 h. In short, it runs like this:
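Translocation of GR-ED fusion to nuclear EA restores b-gal, read by luminescence after 1 h room-temperature detection. Engineered CHO-K1 biosensor cells, 1,000/well, exposed 2 h at 37 C to titrations up to 46 uM final.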

In assay [8] the target is Mitogen-activated protein kinase 10 (Mus musculus) (UniProt Q61831). Put plainly: JNK3 AlphaScreen Assay (AID 530; active means well fitted curve in either direction with a large enough effect, not every such curve was filed as active;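 further: kinase came from lysate of stimulated human HepG2 cells; signal reports phosphorylation of biotinylated GST-cJun 1-79 at Ser73 with 10 µM ATP; on the % scale 0 is the no-effect control and ±100 the full control effect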). The note with it: JNK3 lysate, c-Jun phosphorylation; series mostly up to 57.1 µM. In outline:
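Room-temperature AlphaScreen kinase assay; pre-activated HepG2 lysate as JNK3 source, biotin-GST-cJun(1-79) substrate, 10 uM ATP, compound 15 min preincubation.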

For assay [9], the target named is 3',5'-cyclic-AMP phosphodiesterase 4B (Homo sapiens) (UniProt Q07343). As to the kind of experiment: qHTS Assay for Inhibitors of PDE-IV (AID 607; active means well fitted activation curve with a large enough effect in the main read-out, with a control signal flat, not every such curve was filed as active; further: % of control where 0% means no effect). The note with it: HEK293 ACTOne CNG channel cells, membrane potential fluorescence; series mostly up to 22.9 µM. In outline:
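Live HEK293 cells with a modified cyclic nucleotide-gated (CNG) channel report intracellular cAMP via membrane-potential dye fluorescence (ex 535/em 590 nm). Endogenous PDE-IV was targeted. Compounds were tested at up to 22.9 uM final; RO 20-1724 100 uM served as control.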

For assay [10], the target named is Cytochrome P450 3A4 (Homo sapiens) (UniProt P08684). Put plainly: qHTS Assay for Inhibitors and Substrates of Cytochrome P450 3A4 (AID 884). Further: on the % scale 0 is the no-effect control and ±100 the full control effect; nearly all actives have a fitted effect of over 50% in size. The note with it: recombinant CYP3A4, Luciferin-PPXE luminescence; series mostly up to 57.1 µM. In short, it runs like this:
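20 nM human CYP3A4 with 25 uM Luciferin-PPXE (at KM) in 200 mM KPO4, preincubated 10 min with compound; NADPH regeneration started a 60 min RT reaction. Luciferin detected by luminescence, normalized to 57 uM ketoconazole as full inhibition.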

For assay [11], the target named is Cytochrome P450 2C19 (Homo sapiens) (UniProt P33261). As to the kind of experiment: qHTS Assay for Inhibitors and Substrates of Cytochrome P450 2C19 (AID 899). Further: on the % scale 0 is the no-effect control and ±100 the full control effect; nearly all actives have a fitted effect of over 60% in size. The note with it: recombinant CYP2C19, luciferin-H EGE luminescence; series mostly up to 57.1 µM. In outline:
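5nM enzyme + 10uM Luciferin-H EGE (=KM), 50mM KPO4; cpd pin-transferred, 10 min 37C; NADPH regen, 60 min 37C; stopped w/ luciferin detection reagent, 20 min; luminescence. Normalized to 57uM ketoconazole (AC100).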

Assay [12] can be described thus: qHTS Assay for Lipid Storage Modulators (AID 1519; calls by dose curve). The note with it: Drosophila S3 cells, BODIPY lipid droplet/cell ratio, laser cytometry, cells loaded with oleic acid; for activity change, negative = inhibition: at 57.5 µM (top of the series). In short, it runs like this: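 Cells seeded at 5,000 per well were treated with compounds over a concentration series and loaded with oleic acid (400 uM, as added). Lipid droplet fluorescence (488 nm excitation, 500-530 nm channel) was read by laser-scanning cytometry and normalized to 20 uM Triacsin C.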

Assay [13] deals with Dual specificity protein kinase CLK4 (Homo sapiens) (UniProt Q9HAZ1). As to the kind of experiment: qHTS Assay for Inhibitors of CDC-like Kinase 4 (Kinase-Glo Assay) (AID 1770). Further: nearly all actives have a fitted effect of over 65% in size. Further: potency means the concentration at half of the fitted maximal effect. The note with it: recombinant Clk4, Kinase-Glo ATP depletion luminescence; series mostly up to 66.7 µM. In outline:
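Readout: Kinase-Glo luminescence from ATP left after a 4.5 h room-temperature reaction of 25 nM Clk4 with 100 uM RS peptide and 1 uM ATP (final). Buffer: 25 mM Tris pH 7.5, 10 mM MgCl2.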

Assay [14] has the same target. As to the kind of experiment: qHTS Assay for Inhibitors of CDC-like Kinase 4 (ADP-Glo Assay) (AID 1771). Further: nearly all actives have a fitted effect of over 70% in size. Further: potency means the concentration at half of the fitted maximal effect. The note with it: recombinant CLK4, ADP-Glo luminescence; series mostly up to 80 µM. In short, it runs like this: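 Clk4 (25 nM) was incubated 1 hr at room temperature with 100 uM RS repeat peptide and 1 uM ATP in buffer with 2 mM MgCl2, 0.5 mM EGTA, 2.5 mM DTT. ADP formed was quantified by ADP-Glo luminescence.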

Assay [15] shares this target. Put plainly: qHTS Assay for Inhibitors of CDC-like Kinase 4 (ADP-FP Assay) (AID 1795). Further: nearly all actives have a fitted effect of over 60% in size. Further: potency means the concentration at half of the fitted maximal effect. The note with it: Transcreener ADP fluorescence polarization; series mostly up to 50 µM. In outline: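 FP readout: Orange Transcreener ADP2 tracer (4 nM) plus ADP antibody, read after 30 min at room temperature. Kinase step: 6.25 nM Clk4, 100 uM RS peptide, 1 uM ATP, pH 7.5, 1 h.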

Assay [16] concerns the target Ubiquitin carboxyl-terminal hydrolase 1 (Homo sapiens) (UniProt O94782). As to the kind of experiment: Inhibitors of USP1/UAF1: Pilot qHTS (AID 504865). Further: nearly all actives have a fitted effect of over 35% in size. Further: potency means the concentration at half of the fitted maximal effect. The note with it: purified USP1/UAF1, Ub-rhodamine cleavage fluorescence; series mostly up to 54.9 µM. In outline:
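1nM USP1/UAF1 + cpd, 15 min RT; start w/ Ub-Rho 150nM final; kinetic FL 480/540 nm, 6 reads q60 s. Buffer 50mM HEPES pH 7.8, 0.5mM EDTA, 1mM TCEP, 0.01% Tween-20, 0.1 mg/ml BSA.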

For assay [17], the target named is Cytochrome P450 3A4 (Homo sapiens) (UniProt P08684). As to the kind of experiment: qHTS Assay for Activators of Cytochrome P450 3A4 (AID 885). Further: nearly all actives have a fitted effect of over 65% in size. The note with it: recombinant CYP3A4, Luciferin-PPXE luminescence, 60 min; series mostly up to 57.1 µM. In short, it runs like this:
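Quantitative HTS format: compounds preincubated with 20nM human CYP3A4 and Luciferin-PPXE substrate at KM, reaction started by NADPH regeneration, stopped after 60 min, luciferase luminescence read 20 min later.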

Assay [18] in a line: qHTS Assay for Identification of Small Molecule Agonists for Hypoxia Response Element Signaling Pathway (AID 914; active means well fitted activation curve with a large enough effect in the signal ratio, with a control signal flat, not every such curve was filed as active; the % refers to the signal ratio; further: % of control where 0% means no effect). The note with it: ME-180 (cervical carcinoma) HRE-bla reporter, beta-lactamase ratio, CoCl2, 17 h; activation: stronger effect = higher value. In outline:
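qHTS titration; ME-180 HRE-bla cells; EC50 CoCl2 co-treatment, 17 h at 37 degrees Celsius; CCF4 dye, ex 405nm, em 460nm and 530nm; %Activity from ratio; AC50.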

Where [19] appears, read: measured here: cell count channel max response.
Where [20] appears, read: measured here: lipid channel max response.

Inconclusive results are not listed. Active and inactive are the calls of the source. Unless noted, the call rests on the fitted dose curve; in most records, active means well fitted curve in the direction sought with a large enough effect; inconclusive means small, poorly fitted or top-dose-only effect, or another doubt; inactive means no such curve, though single readings can be large; an effect the other way counts as inactive or inconclusive.

Cytochrome P450 3A4 (Homo sapiens), sequence (P08684 whole entry, looked up): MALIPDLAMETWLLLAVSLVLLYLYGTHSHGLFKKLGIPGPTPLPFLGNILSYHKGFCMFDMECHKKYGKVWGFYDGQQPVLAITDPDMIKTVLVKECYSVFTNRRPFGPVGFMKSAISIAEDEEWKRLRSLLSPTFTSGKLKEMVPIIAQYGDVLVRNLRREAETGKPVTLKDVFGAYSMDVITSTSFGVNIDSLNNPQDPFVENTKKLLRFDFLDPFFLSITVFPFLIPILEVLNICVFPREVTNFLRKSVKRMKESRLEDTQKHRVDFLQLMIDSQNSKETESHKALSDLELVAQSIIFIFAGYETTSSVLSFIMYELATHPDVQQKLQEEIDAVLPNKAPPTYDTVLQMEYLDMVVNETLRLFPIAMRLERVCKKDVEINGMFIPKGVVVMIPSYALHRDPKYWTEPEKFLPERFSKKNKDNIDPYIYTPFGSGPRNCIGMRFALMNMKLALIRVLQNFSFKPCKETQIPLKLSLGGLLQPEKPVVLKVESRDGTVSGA
Lysosomal acid glucosylceramidase (Homo sapiens), sequence (P04062 whole entry, looked up): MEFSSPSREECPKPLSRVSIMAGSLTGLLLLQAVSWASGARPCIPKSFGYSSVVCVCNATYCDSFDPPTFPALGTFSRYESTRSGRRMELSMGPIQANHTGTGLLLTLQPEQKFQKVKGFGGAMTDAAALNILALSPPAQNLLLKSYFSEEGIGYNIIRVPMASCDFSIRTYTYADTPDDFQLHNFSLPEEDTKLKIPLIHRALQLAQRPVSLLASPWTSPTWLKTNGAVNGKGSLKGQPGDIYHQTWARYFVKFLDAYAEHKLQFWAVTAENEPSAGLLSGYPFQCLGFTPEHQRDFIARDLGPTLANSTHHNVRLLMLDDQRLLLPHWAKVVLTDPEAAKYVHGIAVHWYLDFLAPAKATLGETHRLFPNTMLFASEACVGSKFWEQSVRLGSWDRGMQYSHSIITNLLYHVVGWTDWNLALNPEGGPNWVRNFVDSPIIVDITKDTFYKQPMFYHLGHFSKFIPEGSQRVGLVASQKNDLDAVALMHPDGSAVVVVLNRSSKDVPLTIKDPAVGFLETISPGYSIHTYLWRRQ
Cytochrome P450 1A2 (Homo sapiens), sequence (P05177 whole entry, looked up): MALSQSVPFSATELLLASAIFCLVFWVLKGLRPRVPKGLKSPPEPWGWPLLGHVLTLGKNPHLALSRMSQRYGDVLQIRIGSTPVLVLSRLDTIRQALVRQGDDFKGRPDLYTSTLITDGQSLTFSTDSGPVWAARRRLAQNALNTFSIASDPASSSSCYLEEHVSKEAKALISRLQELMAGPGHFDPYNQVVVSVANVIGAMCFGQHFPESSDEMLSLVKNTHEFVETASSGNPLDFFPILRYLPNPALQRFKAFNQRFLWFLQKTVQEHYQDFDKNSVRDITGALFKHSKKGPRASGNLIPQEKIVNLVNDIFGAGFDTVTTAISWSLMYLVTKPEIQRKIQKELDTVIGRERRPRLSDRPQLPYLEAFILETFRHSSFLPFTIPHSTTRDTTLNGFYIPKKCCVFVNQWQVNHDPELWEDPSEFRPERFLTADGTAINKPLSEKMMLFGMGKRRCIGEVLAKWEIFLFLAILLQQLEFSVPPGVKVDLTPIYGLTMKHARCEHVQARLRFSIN
Dual specificity protein kinase CLK4 (Homo sapiens), sequence (Q9HAZ1 whole entry, looked up): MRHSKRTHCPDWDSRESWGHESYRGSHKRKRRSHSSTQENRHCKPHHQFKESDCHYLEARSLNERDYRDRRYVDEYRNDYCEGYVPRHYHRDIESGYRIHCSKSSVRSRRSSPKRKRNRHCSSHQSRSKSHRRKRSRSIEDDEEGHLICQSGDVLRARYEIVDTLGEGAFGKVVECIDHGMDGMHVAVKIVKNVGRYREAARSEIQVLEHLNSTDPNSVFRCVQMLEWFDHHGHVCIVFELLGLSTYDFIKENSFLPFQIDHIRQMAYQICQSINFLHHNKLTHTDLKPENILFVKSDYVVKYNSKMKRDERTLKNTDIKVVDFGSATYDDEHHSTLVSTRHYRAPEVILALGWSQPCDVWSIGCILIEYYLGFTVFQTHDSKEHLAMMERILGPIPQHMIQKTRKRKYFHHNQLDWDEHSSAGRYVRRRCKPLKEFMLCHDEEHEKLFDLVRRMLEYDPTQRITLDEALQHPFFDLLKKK
Glucocorticoid receptor (Homo sapiens), sequence (P04150 whole entry, looked up): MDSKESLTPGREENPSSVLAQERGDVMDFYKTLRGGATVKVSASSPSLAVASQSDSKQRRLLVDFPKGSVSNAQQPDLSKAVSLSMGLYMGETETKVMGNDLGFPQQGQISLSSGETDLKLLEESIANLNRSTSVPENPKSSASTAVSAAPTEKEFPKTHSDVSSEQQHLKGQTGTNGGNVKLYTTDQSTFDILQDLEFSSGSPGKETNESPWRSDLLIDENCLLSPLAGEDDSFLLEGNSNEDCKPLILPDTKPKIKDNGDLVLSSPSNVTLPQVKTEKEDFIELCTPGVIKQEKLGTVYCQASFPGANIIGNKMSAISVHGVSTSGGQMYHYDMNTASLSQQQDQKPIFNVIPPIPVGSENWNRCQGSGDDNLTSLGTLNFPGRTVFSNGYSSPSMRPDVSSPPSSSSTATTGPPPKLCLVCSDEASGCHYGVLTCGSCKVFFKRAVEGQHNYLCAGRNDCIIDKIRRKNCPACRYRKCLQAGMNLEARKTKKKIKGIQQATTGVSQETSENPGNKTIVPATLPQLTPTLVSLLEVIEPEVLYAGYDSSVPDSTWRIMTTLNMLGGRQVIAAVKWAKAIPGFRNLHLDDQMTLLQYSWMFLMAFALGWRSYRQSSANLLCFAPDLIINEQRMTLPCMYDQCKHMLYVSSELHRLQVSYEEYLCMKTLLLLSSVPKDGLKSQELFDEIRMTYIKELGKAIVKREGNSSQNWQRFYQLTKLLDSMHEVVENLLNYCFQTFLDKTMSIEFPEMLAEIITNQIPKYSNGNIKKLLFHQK
Ubiquitin carboxyl-terminal hydrolase 1 (Homo sapiens), sequence (O94782 whole entry, looked up): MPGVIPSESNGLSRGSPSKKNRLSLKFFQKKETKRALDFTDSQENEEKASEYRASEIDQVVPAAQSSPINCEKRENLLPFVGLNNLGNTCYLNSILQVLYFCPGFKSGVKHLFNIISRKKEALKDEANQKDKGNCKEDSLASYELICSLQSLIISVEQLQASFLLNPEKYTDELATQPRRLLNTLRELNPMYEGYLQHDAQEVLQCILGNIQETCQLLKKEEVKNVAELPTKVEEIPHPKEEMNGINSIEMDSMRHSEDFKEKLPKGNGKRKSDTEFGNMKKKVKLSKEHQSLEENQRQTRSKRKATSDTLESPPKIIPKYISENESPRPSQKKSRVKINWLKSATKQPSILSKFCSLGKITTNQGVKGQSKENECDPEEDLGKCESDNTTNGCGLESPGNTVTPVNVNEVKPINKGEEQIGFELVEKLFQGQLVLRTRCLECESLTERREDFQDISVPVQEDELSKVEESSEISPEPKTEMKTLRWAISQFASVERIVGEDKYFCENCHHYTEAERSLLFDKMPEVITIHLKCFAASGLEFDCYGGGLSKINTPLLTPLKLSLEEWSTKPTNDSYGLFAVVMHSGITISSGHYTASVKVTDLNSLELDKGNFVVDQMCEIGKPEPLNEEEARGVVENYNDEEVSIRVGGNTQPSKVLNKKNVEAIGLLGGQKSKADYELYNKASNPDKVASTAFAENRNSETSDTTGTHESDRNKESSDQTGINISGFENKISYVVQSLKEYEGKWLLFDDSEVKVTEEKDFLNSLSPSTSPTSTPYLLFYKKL
3',5'-cyclic-AMP phosphodiesterase 4B (Homo sapiens), sequence (Q07343 whole entry, looked up): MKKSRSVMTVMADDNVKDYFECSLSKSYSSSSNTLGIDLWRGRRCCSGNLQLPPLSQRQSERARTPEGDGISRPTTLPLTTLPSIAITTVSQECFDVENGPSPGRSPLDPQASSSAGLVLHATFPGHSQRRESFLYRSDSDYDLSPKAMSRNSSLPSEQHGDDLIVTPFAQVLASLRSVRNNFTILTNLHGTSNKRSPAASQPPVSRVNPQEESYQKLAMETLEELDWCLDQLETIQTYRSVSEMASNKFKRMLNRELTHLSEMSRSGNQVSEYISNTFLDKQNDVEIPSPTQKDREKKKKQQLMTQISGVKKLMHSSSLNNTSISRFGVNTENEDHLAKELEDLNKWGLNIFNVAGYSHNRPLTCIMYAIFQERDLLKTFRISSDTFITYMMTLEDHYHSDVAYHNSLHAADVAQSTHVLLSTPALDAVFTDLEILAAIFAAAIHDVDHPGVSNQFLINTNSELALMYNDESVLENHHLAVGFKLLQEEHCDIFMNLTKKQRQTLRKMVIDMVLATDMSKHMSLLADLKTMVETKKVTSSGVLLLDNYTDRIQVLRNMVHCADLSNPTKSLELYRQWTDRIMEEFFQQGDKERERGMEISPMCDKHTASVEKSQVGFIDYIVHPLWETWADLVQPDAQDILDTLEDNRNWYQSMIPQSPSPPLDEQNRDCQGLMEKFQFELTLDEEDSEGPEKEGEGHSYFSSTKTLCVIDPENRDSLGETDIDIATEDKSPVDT
Cytochrome P450 2C19 (Homo sapiens), sequence (P33261 whole entry, looked up): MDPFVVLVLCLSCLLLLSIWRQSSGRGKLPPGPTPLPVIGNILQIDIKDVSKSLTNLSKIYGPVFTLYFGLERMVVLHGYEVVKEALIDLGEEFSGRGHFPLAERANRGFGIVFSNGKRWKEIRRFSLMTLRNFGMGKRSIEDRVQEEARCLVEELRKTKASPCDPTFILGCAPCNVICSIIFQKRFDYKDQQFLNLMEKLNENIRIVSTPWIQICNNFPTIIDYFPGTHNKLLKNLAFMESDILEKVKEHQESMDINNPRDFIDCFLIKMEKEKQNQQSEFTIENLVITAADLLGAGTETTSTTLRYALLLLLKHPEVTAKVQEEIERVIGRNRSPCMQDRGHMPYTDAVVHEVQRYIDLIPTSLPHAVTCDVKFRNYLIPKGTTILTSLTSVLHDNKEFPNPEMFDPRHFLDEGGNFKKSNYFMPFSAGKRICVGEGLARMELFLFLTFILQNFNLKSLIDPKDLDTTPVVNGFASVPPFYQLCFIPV

Take `CN1CCN(c2ncc3nc(-c4cccc(C#N)c4)c(=O)n(C[C@H]4CCCO4)c3n2)CC1`: the Potency in [1] is > 11.4 µM (inactive); in assay [3] it was 15.8 µM (active); in assay [6] it was > 9.22 µM (inactive); in assay [7] it was > 46 µM (inactive). Moreover, the figures for the activity change, negative = inhibition in [2], in assay [4] and in [12] were 27.9% (inactive), -3.07% (inactive) and 2.76% (inactive), respectively. In addition, in assay [5], the activity, negative = inhibition was 11.4% (inactive). For the same compound, the Potency entry in [8], in assay [9], in assay [10], in assay [11], in [13] and in assay [14] was “inactive” each time. In addition, the Potency entry in assay [15] and in [16] was “inactive” in each case. Moreover, the values for the max response in assay [12] (setting [19]) and in assay [12] (setting [20]) were 11.1% and 12.1%, respectively.

For the compound `Cc1nc2cnc(N3CCN(C)CC3)nc2n(C[C@H]2CCCO2)c1=O`, the Potency was > 11.4 µM (inactive) in assay [1], > 9.22 µM (inactive) in assay [6] and > 46 µM (inactive) in [7]. For the same compound, the activity change, negative = inhibition in [2] was -19.6% (inactive); in assay [4] it was -3.95% (inactive); in [12] it was 2.98% (inactive). For the same compound, the activity, negative = inhibition in assay [5] is -13% (inactive). Besides, the Potency result in assay [8], in [13], in assay [14], in assay [15] and in assay [16] was “inactive” in each case. Also, the max response in [12] (setting [19]) was found to be 2.4%; in assay [12] (setting [20]) it was 4.31%.

As for `Cc1ccccc1-c1nc(N2CCOCC2)c2ccccc2n1`, the Potency in [1] is > 11.4 µM (inactive); in [3] it was 2 µM (active); in [6], > 46 µM (inactive); in assay [7] it was > 46 µM (inactive); in assay [13], 15.8 µM (active); in assay [14], 15.8 µM (active). Moreover, the Potency in assay [15] is 12.6 µM (active); in [16], 28.2 µM (active). For the same compound, the activity change, negative = inhibition was 4.71% (inactive) in [2], -2.19% (inactive) in [4] and 6.43% (inactive) in [12]. Moreover, the activity, negative = inhibition in [5] is 4.23% (inactive). Further, the Potency entry in assay [8] and in assay [17] was “inactive” throughout. In addition, in [18], the activation is 11% (inactive). Moreover, the values for the max response in [12] (setting [19]) and in assay [12] (setting [20]) were 31.7% and 38.9%, respectively.

Consider `CC(=O)NCCNc1ncnc2ccc(-c3ccccc3C)cc12`, for which the Potency in [1] was > 11.4 µM (inactive); in assay [3] it was 0.631 µM (active); in assay [6] it was > 46 µM (inactive); in assay [7], > 46 µM (inactive); in assay [13], 15.8 µM (active); in assay [14], 12.6 µM (active). For the same compound, in [15], the Potency was 12.6 µM (active). Further, the activity change, negative = inhibition was 28% (inactive) in assay [2], -4.6% (inactive) in assay [4] and 3.95% (inactive) in assay [12]. Besides, the activity, negative = inhibition in assay [5] was -8.49% (inactive). Also, the Potency entry in assay [8], in [17] and in assay [16] was “inactive” throughout. The max response in assay [12] (setting [19]) was 28.7%; in assay [12] (setting [20]), 28.3%.

`CN1CCN(c2ncc3ncc(=O)n(Cc4ccc(F)cc4)c3n2)CC1`: the Potency in assay [1] was > 11.4 µM (inactive); in assay [3] it was 25.1 µM (active); in assay [6], > 9.22 µM (inactive); in assay [7], > 46 µM (inactive). Moreover, the figures for the activity change, negative = inhibition in assay [2], in assay [4] and in assay [12] were -13.9% (inactive), -8.56% (inactive) and 2.71% (inactive), respectively. Further, the activity, negative = inhibition in assay [5] is -18.8% (inactive). Besides, the Potency result in assay [8], in assay [9], in assay [17], in assay [13], in [14] and in [15] was “inactive” in each case. For the same compound, in assay [16], the Potency entry was “inactive”. The activation in assay [18] was -5.68% (inactive). In addition, the max response in assay [12] (setting [19]) came to 5.89%; in assay [12] (setting [20]), 7.12%.
